rTrxR1 inhibitor – rat TrxR1 inhibition | actives 1% (n = 390,000) | recombinant rTrxR1, NADPH fluorescence consumption, selenite substrate | O89049 | AID 588453 | Potency, µM (series often up to 114 µM), without a hit: at the top dose activity change, negative = inhibition, hits mostly inhibitors; further: potency means the concentration at half of the fitted maximal effect; on the % scale 0 is the no-effect control and ±100 the full control effect; nearly all actives have a fitted effect of over 65% in size
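Rat TrxR1 (90 nM in the dispensed reagent) was pre-reduced with 400 uM NADPH for 5 min at room temperature, then incubated with compound for 15 min. After 400 uM selenite was added, NADPH fluorescence (Ex 340/Em 450 nm) was followed for 8 min.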
Giardia killer – Giardia lamblia killing; Giardia lamblia trophozoite viability; activity change, % at 7.66 µM, hits read low; actives 0.15% (n = 340,000); AID 540267; in the data active means activity change below about -80%; inconclusive means between about -30% and that limit;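 further: parasites exposed to compound for two days anaerobically before the ATP read; on the % scale 0 is the no-effect control and ±100 the full control effect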
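Luminescent ATP signal served as the viability read-out, measured 15-30 min after adding ATP detection reagent to trophozoites that had been incubated with compounds for 48 hrs at 37 deg C anaerobically at 100 cells/well.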
IL-2 act – activators of IL-2; activation, % (series mostly up to about 46 µM); IL-2 activation reporter assay, cell-based qHTS; stimulated with anti-CD3/CD4/CD28 beads; in transgenic mouse T cells; AID 652025; actives 0.065% (n = 360,000); in the data active means activation above about 50%; inconclusive means mostly about 30% to 49%; further: 0% is about no effect
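Readout is EGFP and DsRed signal by fluorescent plate cytometry after 18 h at 37 degrees C. Transgenic mouse T cells (750/well) received compound for 60 min before bead stimulation (anti-CD3, anti-CD4, anti-CD28); memory T cells served as non-tolerant control.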
BRCA1 expr up – activators of BRCA1 expression; MCF7-BRCA1-FFLuc reporter, luminescence, 48 h; response scale: scaled: vehicle 0%, 10 µM genistein 100%; Potency, µM (doses to about 46.1 µM), for the others: top-dose activation, most hits filed as activators; actives 1.1% (n = 380,000); AID 624202; further: potency means the concentration at half of the fitted maximal effect; nearly all actives have a fitted effect of over 80% in size
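Using MCF7 cells harboring a BRCA1 firefly luciferase reporter, plated 2 h before compound pinning, the screen measured luminescence after 48 h incubation. Responses were normalized to DMSO and 10 microM genistein, then fitted for concentration-effect.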
mIDH1 inhibitor – human IDH1 R132H inhibition | actives 0.093% (n = 390,000) | O75874 | Potency, µM (titrated, usually from 76.6 µM), for the others: at the top dose activity change, negative = inhibition, hits mostly inhibitors | AID 602179 | IDH1-R132H enzyme, NADPH consumption, diaphorase/resazurin fluorescence; further: potency means the concentration at half of the fitted maximal effect; on the % scale 0 is the no-effect control and ±100 the full control effect; nearly all actives have a fitted effect of over 65% in size
Target sequence (O75874 whole entry R132H, stated change not applied): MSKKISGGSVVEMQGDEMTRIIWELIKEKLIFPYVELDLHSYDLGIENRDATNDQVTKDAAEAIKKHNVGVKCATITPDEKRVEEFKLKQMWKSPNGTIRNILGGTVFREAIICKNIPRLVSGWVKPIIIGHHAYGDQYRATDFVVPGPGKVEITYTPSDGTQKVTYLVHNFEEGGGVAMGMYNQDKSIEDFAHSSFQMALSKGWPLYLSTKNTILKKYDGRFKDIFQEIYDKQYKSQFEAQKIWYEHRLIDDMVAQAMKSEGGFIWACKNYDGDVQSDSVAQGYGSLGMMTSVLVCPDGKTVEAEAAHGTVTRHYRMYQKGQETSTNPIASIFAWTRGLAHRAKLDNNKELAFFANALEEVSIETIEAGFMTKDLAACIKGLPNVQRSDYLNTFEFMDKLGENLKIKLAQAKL
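IDH1-R132H (0.5 ug/mL dispensed) in pH 7.5 Tris buffer was preincubated 30 min with compound, then given a substrate mix of 0.016 mM NADPH and 2 mM alpha-KG for 80 min at room temperature; remaining NADPH was read by diaphorase/resazurin fluorescence.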
TrxR1 substrate – substrates of rat thioredoxin reductase 1 | O89049 | purified TrxR1 substrate turnover, NADPH consumption readout | Potency, µM (titrated, usually from 114 µM), for the others: top-dose activity change, negative = substrate turnover | actives 0.01% (n = 390,000) | AID 588456; further: potency means the concentration at half of the fitted maximal effect; on the % scale 0 is the no-effect control and ±100 the full control effect; nearly all actives have a fitted effect of over 50% in size
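Rat TrxR1, dispensed at 90 nM, was prereduced with 400 uM NADPH (final) for 5 min at ~22 deg C, then incubated with compound 15 min before 400 uM selenite. A first-read NADPH fluorescence drop versus no-compound background flagged substrates.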
Active calls of the source: *; ? = inconclusive; / = not tested or not shown; [ ] = dose if it differs, or a comment. Sampled rows, rich in hits. Any-hit rate of the full collection: about 2.2%. Unless noted, the call rests on the fitted dose curve; in most records, active means well fitted curve in the direction sought with a large enough effect; inconclusive means small, poorly fitted or top-dose-only effect, or another doubt; inactive means no such curve, though single readings can be large; an effect the other way counts as inactive or inconclusive.

SMILES	rTrxR1 inhibitor	Giardia killer	IL-2 act	BRCA1 expr up	mIDH1 inhibitor	TrxR1 substrate
c1ccn2cc(CSc3nnc4ccccn34)nc2c1	12%	4	1	?	-4%	10%
CC(NC(=O)/C=C/c1ccco1)c1nc2ccccc2n1Cc1ccccc1F (stereo not given)	50µM*	0	-5	-15%	7%	-16%
CC(C)(C)c1ccc(OCc2nnc(-c3ccccc3)o2)cc1	18%	/	/	/	17%	2%
O=C1C=CC(=O)N1c1ccccn1	?	-8	0	-4%	-12%	21%
CC1=C(C(=O)Nc2ccccc2)C(c2cccn2C)n2ncnc2N1 (stereo not given)	12%[57.1 µM]	/	/	-6%	-11%	4%[57.1 µM]
CSc1nc(-c2ccco2)nn1S(=O)(=O)c1ccc(C)cc1	1%[57.1 µM]	?	-3	0%	16%	-2%[57.1 µM]
Cc1ccc(-c2c(C)n3c4c(=O)n(C)c(=O)n(C)c4nc3n2CCO)cc1	6%[57.1 µM]	/	/	/	28%	1%[57.1 µM]
CCOc1ccc(-c2nonc2NC(=O)c2ccccc2C)cc1	31%	/	/	/	3%	6%
Cc1ncc(C(=O)Nc2ccccc2)[nH]1	16%[57.1 µM]	4	0	2.8µM*	2%	4%[57.1 µM]
O=C(CSc1nnc(-c2ccco2)c(-c2ccco2)n1)Nc1ccccc1	5µM*	-6	0	-20%	7%	-13%
CCOC(=O)c1ccc(NC(=O)c2ccccc2[N+](=O)[O-])cc1	3%	0	0	18%	0%	-2%
N#C/C(=C\c1cccs1)C(=O)Nc1ccccn1	-10%	0	2	10µM*	9%	0%
CCOC(=O)c1ccccc1NC(=O)CSc1ccc(-c2sc(-c3ccccc3)nc2C)nn1	15%	/	/	/	-24%	6%
CCN(CC)C(=O)CSc1nnc2nnc3cc(Cl)ccc3n12	14%[11.4 µM]	-81*	-4	-70%	15%	6%[57.1 µM]
N#C/C(=C/c1ccc(N2CCCCC2)o1)C(=O)Nc1ccc(Cl)cc1	-15%	-12	?	4.5µM*	-1%	8%
CCN1CCN(C(c2cccnc2)c2c(NC(=O)c3ccco3)sc(C)c2C)CC1 (stereo not given)	?	19	0	-27%	-3%	-6%
CCOC(=O)CN(Cc1ccccc1)C(C(=O)NC1CCCCC1)c1ccc(C)cc1 (stereo not given)	-2%	/	/	/	0%	-6%
O=C(C[n+]1cccc2cccc(O)c21)c1ccc(F)cc1	-9%	/	/	/	/	1%
O=c1c2ccccc2oc2ncccc12	-8%[57.1 µM]	5	0	13µM*	5%	3%[57.1 µM]
CCOc1ccc(CCNC(=O)CS(=O)Cc2nc(-c3ccc(C)cc3)oc2C)cc1 (stereo not given)	-8%[57.1 µM]	12	-2	-2%	9%	-10%[57.1 µM]
C=CCOC(=O)/C(=C/c1ccco1)NC(=O)/C=C/c1ccccc1	18µM*	-5	-1	-26%	7%	-5%
C1=Nc2ccccc2CN1c1ccccc1	-1%	-7	-1	7.1µM*	3%	-2%
CCN(CC)C(=S)SCC(=O)c1ccc(F)cc1	20%	-7	0	3.2µM*	2%	10%[57.1 µM]
CNc1oc(Cc2ccccc2)nc1S(=O)(=O)c1ccc(Cl)cc1	11µM*	3	-1	-19%	3%	-3%
CCOC(=O)c1cc(-c2ccc(F)cc2)n(CCC(=O)NC2CCC(C)CC2)c1C (stereo not given)	25%[57.1 µM]	/	/	/	-9%	2%[57.1 µM]
SMILES	rTrxR1 inhibitor	Giardia killer	IL-2 act	BRCA1 expr up	mIDH1 inhibitor	TrxR1 substrate
CC(C)n1cnc2cc(NCc3ccco3)ccc21	-11%	-8	0	10µM*	-1%	22%
C/C=C/C=C\C(=O)Nc1cccc(C2=NOC3(C2)C[C@@H](C(N)=O)N(C(=O)c2cc([N+](=O)[O-])cc([N+](=O)[O-])c2C)C3)c1 (stereo not given in full)	16µM*	29	0	0%	-3%	5%[57.1 µM]
COc1cc(/C=C2\SC(=Nc3ccccc3)N(Cc3ccco3)C2=O)ccc1OC(C)C(=O)O (stereo not given)	-30%	8	-1	-13%	-5%	-17%
O=C(Nc1cccc(Cl)c1)c1ccc2c(c1)CCN2S(=O)(=O)c1ccccc1	18%	/	/	/	-10%	5%
Cc1nn(-c2ccccc2)c(C)c1C(=O)OCC(=O)NCc1ccco1	56µM*	9	-3	2%	5%	4%
Cc1ccc(C(=O)c2oc3ccccc3c2NC(=O)Cc2coc3c(C)c(C)ccc23)cc1	3%	/	/	/	-16%	1%
COc1ccc(NC(=O)c2ccc3snnc3c2)cc1	7%[57.1 µM]	5	0	6.3µM*	7%	3%[57.1 µM]
O=C(CCS(=O)(=O)c1ccccc1)Nc1nccs1	13%[57.1 µM]	-13	1	-46%	11%	13%[57.1 µM]
O=C1c2ccccc2-c2nnc(-c3ccc(F)cc3)cc21	5%	?	2	67%	-3%	-4%
CCOc1ccc(C(=O)c2cn(CC(=O)Nc3ccc4c(c3)OCO4)c3ccc(OCC)cc3c2=O)cc1	14%	/	/	-9%	6%	4%
c1ccc(OCc2nc(-c3ccncc3)no2)cc1	8%	18	2	11µM*	1%	7%[57.1 µM]
O=S(=O)(CCN1CCN(C(c2ccccc2)c2ccccc2)CC1)C(F)(F)F	1.6µM*	-3	2	1%	-1%	1%[57.1 µM]
O=C(COc1ccccc1)N1CCc2ccccc21	6%[57.1 µM]	14	-4	100%	12%	-13%[57.1 µM]
CC(C)c1cc(C(=O)NC2CCCCC2)no1	11%	-6	1	8.9µM*	4%	5%
COc1cc(/C=N/N2C(=O)CSC2=S)ccc1O	32µM*	2	3	0%	-14%	-14%
CCOC(=O)c1cc(-c2ccc(/C=C3/C(=O)NC(=O)C(C#N)=C3C)o2)ccc1Cl	10µM*	-9	-2	3%	-2%	-2%[57.1 µM]
O=C(NNC(=O)c1ccc([N+](=O)[O-])o1)c1ccccc1	?	-98*	0	-48%	9%	-12%[57.1 µM]
Cc1ccc(C(C(=O)NC2CCCC2)N(Cc2ccc3c(c2)OCO3)C(=O)Cc2cccs2)cc1 (stereo not given)	-2%	4	-1	-27%	-5%	-2%
CS(=O)(=O)Nc1ccc(-c2nc3ccccc3s2)cc1	79µM*	/	/	/	/	582%
COc1ccc(C2CC(O)(c3ccccc3)Oc3cc(C)c(Cl)c(C)c32)cc1 (stereo not given)	13%	0	/	/	/	0%
CCOc1ccccc1NC(=O)CSc1ccc(-c2sc(C)nc2C)nn1	-7%	8	0	-35%	8%	-5%
Cc1nc2nc(SCc3ccccc3)nn2c(C)c1C	22%	-6	2	92%	5%	4%
S=C(c1ccc(-c2ccccc2Cl)o1)N1CCOCC1	-12%	1	-3	7.1µM*	5%	-14%
